Results: PubChem BioAssay (Tox21)
Unmarked numbers belong to inactive results. Calls of active or inactive are those of the source. Calls follow the shape of the dose curve; as a rule, active = well fitted curve in the direction sought with a large enough effect in the signal ratio in the repeat runs (not every such curve was filed as active); inconclusive = weak or mixed curves, or effect the other way; inactive = no such curve, though single readings can be large or run the other way; the % refers to the signal ratio.

Biological target: Estrogen receptor (Homo sapiens) (UniProt P03372)
Assay: qHTS assay to identify small molecule antagonists of the estrogen receptor alpha (ER-alpha) signaling pathway (AID 743069)
Settings: HEK293 ER-alpha-UAS-bla, beta-lactamase ratio, antagonist mode; series mostly up to 69.4 µM; activity, negative = inhibition: at the top concentration
Text: National Center for Advancing Translational Sciences [NCATS]
NIH Chemical Genomics Center [NCGC]
U.S. Environmental Protection Agency [EPA]
National Institutes of Environmental Health Sciences [NIEHS]
National Toxicology Program [NTP]
U.S. Food and Drug Administration [FDA]
Estrogen receptor (ER), a nuclear hormone receptor, plays an important role in development, metabolic homeostasis and reproduction. Two subtypes of ER, ER-alpha and ER-beta have similar expression patterns with some uniqueness in both types. Endocrine disrupting chemicals (EDCs) and their interactions with steroid hormone receptors like ER causes disruption of normal endocrine function. To identify the compounds that inhibit ER signaling, an ER-alpha-UAS-bla GripTiteTM cell line (Invitrogen, Carlsbad, CA, USA) containing a beta-lactamase reporter gene under the control of an Upstream Activator Sequence (UAS) stably integrated into HEK293 cells was used to screen the Tox21 10K compound library.
Tox21 Assay Protocol Summary:
ER-alpha-bla cells were cultured in assay medium containing 2% charcoal stripped FBS overnight in the culture flasks before the assay was performed. The cells were dispensed at 5,000 cells/5 uL of assay medium per well into black wall/clear-bottom 1536-well plates using a Multidrop Combi (ThermoFisher Scientific, Waltham, MA) dispenser. After the assay plates were incubated at a 37C and 5% CO2 for 4 hr, 23 nL of compounds dissolved in DMSO, positive controls or DMSO only was transferred to the assay plate by a Pintool station (Kalypsys, San Diego, CA), followed by addition of 1 uL of 17beta-estradiol in assay medium using a Flying Reagent Dispenser (Aurora Discovery, San Diego, CA). The plates were incubated at 37C and 5% CO2 for 18 hr. Then 1 uL of LiveBLAzerTM B/G FRET substrate was added using a Flying Reagent Dispenser, the plates were incubated at room temperature for 2 hours, and fluorescence intensity was measured by an Envision plate reader (PerkinElmer, Shelton, CT).
% is scaled to controls: 0 for no effect and ±100 for the full control effect; potency is read from the fitted curve at half-maximal effect.

Sequence of Estrogen receptor (Homo sapiens) (P03372 whole entry, looked up): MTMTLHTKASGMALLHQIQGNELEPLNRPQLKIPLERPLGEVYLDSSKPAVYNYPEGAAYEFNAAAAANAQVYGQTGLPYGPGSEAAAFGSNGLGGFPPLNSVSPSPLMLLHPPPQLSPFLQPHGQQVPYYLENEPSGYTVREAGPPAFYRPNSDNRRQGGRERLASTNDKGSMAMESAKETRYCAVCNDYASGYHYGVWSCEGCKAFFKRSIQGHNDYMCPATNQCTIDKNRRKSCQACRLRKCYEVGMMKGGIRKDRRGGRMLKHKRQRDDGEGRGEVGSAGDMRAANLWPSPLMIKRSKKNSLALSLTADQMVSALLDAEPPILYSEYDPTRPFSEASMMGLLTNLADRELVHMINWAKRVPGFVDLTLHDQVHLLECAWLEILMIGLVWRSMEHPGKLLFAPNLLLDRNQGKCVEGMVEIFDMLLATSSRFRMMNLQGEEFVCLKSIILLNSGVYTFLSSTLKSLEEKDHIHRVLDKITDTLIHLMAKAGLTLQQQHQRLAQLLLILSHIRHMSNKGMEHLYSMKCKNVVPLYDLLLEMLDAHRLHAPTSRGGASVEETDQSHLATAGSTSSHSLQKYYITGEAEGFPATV

Row | Structure (SMILES) | activity, negative = inhibition | Potency
1 | CN(C)C1CCCCC1 | 3.92% | 
2 | O=C(Cl)OCc1ccccc1 | -3.98% [at 79.1 µM] | 
3 | C[C@H]1CCCC(=O)CCC/C=C/c2cc(O)cc(O)c2C(=O)O1 |  | 47.2 µM [inconclusive] (active)
4 | COc1ccc(C=O)cc1O | 14.9% [at 79.1 µM] | 
5 | CCOP(=S)(OCC)Oc1ccc(Cl)cc1Cl | 16.9% | 
6 | O=C/C=C/c1ccco1 | -14.1% | 
7 | CC1N=C(N)OC1c1ccccc1 (stereo not given) | 7.84% | 
8 | O=CCCl | 15.5% | 
9 | Clc1nc(Cl)nc(Nc2ccccc2Cl)n1 | -7.3% | 
10 | O=C(CCl)NCO | 12.4% | 
11 | Brc1c(Br)c(Br)c(Br)c(Br)c1Br | -6.9% [at 6.71 µM] | 
12 | COc1ccc(CN2CCNCC2)c(OC)c1OC | -2.22% [at 32.6 µM] | 
13 | CCN[C@H](C)Cc1cccc(C(F)(F)F)c1 | -24% | 
14 | COP(=O)(O)OC | 14.8% [at 79.1 µM] | 
15 | CC[C@H](O)C(C[C@H](C)N(C)C)(c1ccccc1)c1ccccc1 | -20.2% [at 79.1 µM] | 
16 | Oc1ccc(Cc2ccc(O)cc2)cc1 | -27.7% [at 79.1 µM] | 
17 | NNC(N)=O | 3.68% [at 79.1 µM] | 
18 | CCN(CCO)CCn1c(Cc2ccccc2)nc2c1c(=O)n(C)c(=O)n2C | -14.1% | 
19 | CN(CCO)CCO | -3.36% [at 79.1 µM] | 
20 | CC1NCCOC1c1ccccc1 (stereo not given) | -4.86% | 

Row | Structure (SMILES) | activity, negative = inhibition | Potency
21 | [O-][Br+2]([O-])O | 5.35% | 
22 | CC(C)(C1CCC(O)CC1)C1CCC(O)CC1 (stereo not given) | -15.7% | 
23 | O=C(Cl)C(Cl)Cl | -5.45% | 
24 | NCCOS(=O)(=O)O | -15.5% | 
25 | O=C(Cl)CCl | 11.2% [at 79.1 µM] | 
26 | Cc1ccc2c(c1)C1CN(C)CCC1N2 (stereo not given) | 4.85% | 
27 | N#CN=C1SCCN1Cc1ccc(Cl)nc1 | 10.6% | 
28 | CC(C)(N)Cc1ccc(Cl)cc1 | 2.12% | 
29 | COc1ccccc1OC | 23.6% | 
30 | Clc1cc2c(cc1Cl)Oc1cc(Cl)c(Cl)cc1O2 | -7.88% [at 0.274 µM] | 
31 | CCC(C)(C#N)N=NC(C)(C#N)CC (stereo not given) | 17.5% | 
32 | COc1cccc(C=O)c1 | 2.24% | 
33 | C=CCCC#N | 2.79% | 
34 | CN1C(=O)COc2c(C(=O)NC3CN4CCC3CC4)cc(Cl)cc21 (stereo not given) | 30.6% | 
35 | C(COCC1CO1)OCC1CO1 (stereo not given) | 16.2% | 
36 | CCN[C@@H](C)Cc1cccc(C(F)(F)F)c1 | 32.5% | 
37 | CC(C)(C)C(=O)Cl | -2.2% [at 79.1 µM] | 
38 | COc1cccc([C@@]2(O)CCCC[C@@H]2CN(C)C)c1 | -4.85% | 
39 | O=C1CC(=O)NC(=O)N1 | 12.2% | 
40 | O=C(O)c1c(Cl)ccc2cc(Cl)cnc12 | 10.3% | 
